These results are taken from PubChem BioAssay (NCATS).

Several values for one entry are separate records, joined by “and”; a condition that tells them apart may be missing. Equal values may be shown once. Results filed as inconclusive are left out. Activity calls are given as the source filed them. Unless noted, calls come from the whole dose curve; as a rule, active = well fitted curve in the direction sought with a large enough effect; inconclusive = small, poorly fitted or top-dose-only effect, or another doubt; inactive = no such curve, though single readings can be large; an effect the other way counts as inactive or inconclusive.

Assay [1] in a line: qHTS drug screen for cell cycle checkpoint inhibitors in PARPi-resistant BRCA-mutant ovarian cancer cell lines. (AID 1963452; calls by dose curve). The following applies: PEO1/OlaR viability, CellTiter-Glo luminescence, 96 h, stronger effect = lower value. A digest of the protocol: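 PEO1, PEO4 and PEO1/OlaR ovarian cancer cells, 600 per well, exposed 96 h at 37C to a dilution series. Viability read by CellTiter-Glo luminescence, normalized to DMSO and empty wells; activity summarized as Z-AUC.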
For orientation: qHTS replaces the single test concentration by a dilution series.

Assay [2] is described as follows: qHTS for identification of novel therapeutic agents for treatment of microphthalmiaassociated transcription factor (MiT) renal cell carcinoma (RCC) (AID 1963991). The following applies: CellTiter-Glo, 48 h, stronger effect = lower value. A digest of the protocol: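 Viability of three TFE3-fusion renal carcinoma lines measured by CellTiter-Glo after 48 h treatment with each of 1912 compounds at 11 concentrations. Responses scaled between DMSO (100%) and empty wells (0%) before curve fitting.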

Assay [3] in a line: qHTS profiling for inhibitors of Plasmodium falciparum proliferation (AID 504749).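 For activity, negative = inhibition: 0% = DMSO vehicle and full inhibition = artemisinin control.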 Note: nearly all actives have a fitted effect of over 60% in size. Note: potency is the fitted concentration of half-maximal effect. Particulars: P. falciparum in erythrocytes, SYBR Green DNA, 72 h. A digest of the protocol: (§1)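 SYBR Green fluorescence of parasite DNA, read after lysis and overnight dark incubation, measured growth over 72 h in erythrocyte culture at 0.3% parasitemia and 2.5% hematocrit. Data normalised to DMSO and 0.29 uM artemisinin, with plate-drift correction.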

In a further assay the test system is 3D7. The assay is described as above. The following applies: P. falciparum in erythrocytes, SYBR Green DNA, 72 h; series mostly up to 28.7 µM. A digest of the protocol: as §1
In another assay the test system is 7G8. Described as above. The following applies: P. falciparum in erythrocytes, SYBR Green DNA, 72 h; series mostly up to 28.7 µM. A digest of the protocol:
as §1

The subject of another assay is AA1029. Described as above. The following applies: P. falciparum in erythrocytes, SYBR Green DNA, 72 h; series mostly up to 28.7 µM. A digest of the protocol:
as §1

For the next assay, the system named is AS120. Described as above. The following applies: P. falciparum in erythrocytes, SYBR Green DNA, 72 h; series mostly up to 28.7 µM. A digest of the protocol:
as §1

In the next assay the test system is ATS189. The description is as above. Particulars: P. falciparum in erythrocytes, SYBR Green DNA, 72 h; series mostly up to 28.7 µM. A digest of the protocol: as §1
Assay [4] has as its target Nuclear receptor subfamily 1 group I member 2 (Homo sapiens) (UniProt O75469). The experiment in a line: Dual reporter qHTS for antagonist of Pregnane X Receptor (hPXR) against the NCATS DSHEA and TCM libraries: Luminescence Readout (AID 1920060). Note: 0% is about no effect. Particulars: hPXR dual reporter cells, luciferase luminescence, antagonist mode; series mostly up to 40 µM. A digest of the protocol: (§2)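 Rifampicin-stimulated (2 uM final) hPXR-luciferase HepG2 cells were treated for 24 h with DSNP/TCM substances. Viability came from CellTiter-Fluor fluorescence, reporter activity from ONE-Glo luminescence.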

The nature of assay [5]: Dual reporter qHTS for antagonist of Pregnane X Receptor (hPXR) against the NCATS DSHEA and TCM libraries: Fluorescence Readout (AID 1920061). Note: 0% is about no effect. Particulars: PXR dual reporter cells, antagonist mode; series mostly up to 40 µM. A digest of the protocol:
as §2

The mark [6] stands for this setting: measured here: PEO1 parental Z-AUC.
The mark [7] stands for this setting: TFE3-RCC UOK109 viability, measured here: UOK109 Z-AUC.
[8] abbreviates: TFE3-RCC viability, measured here: UOK124 Z-AUC.
[9] abbreviates: TFE3-RCC viability, measured here: UOK145 Z-AUC.
The mark [10] stands for this setting: at 28.7 µM (top of the series), parasite line A.
The mark [11] stands for this setting: at 28.7 µM (top of the series), parasite line B.

Chain of Nuclear receptor subfamily 1 group I member 2 (Homo sapiens) (O75469 whole entry, looked up): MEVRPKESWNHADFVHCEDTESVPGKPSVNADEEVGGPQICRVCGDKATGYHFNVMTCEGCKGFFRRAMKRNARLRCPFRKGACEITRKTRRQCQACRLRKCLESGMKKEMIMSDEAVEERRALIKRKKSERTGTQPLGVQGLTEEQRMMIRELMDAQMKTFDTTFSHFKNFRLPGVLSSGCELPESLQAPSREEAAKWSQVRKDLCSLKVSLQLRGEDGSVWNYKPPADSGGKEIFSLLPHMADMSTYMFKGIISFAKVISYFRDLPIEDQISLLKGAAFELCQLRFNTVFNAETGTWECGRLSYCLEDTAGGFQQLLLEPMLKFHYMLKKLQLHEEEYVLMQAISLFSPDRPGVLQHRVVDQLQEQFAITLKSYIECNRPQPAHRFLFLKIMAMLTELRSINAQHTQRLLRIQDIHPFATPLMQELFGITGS

With `NCCCCCC(=O)O`, the Z-AUC in [1] is 1.55 (inactive); in assay [1] (setting [6]) it was 1.11; in [1] (measured here: PEO4 Z-AUC), 1.26. Also, the z-score in assay [2] (setting [7]) turned out to be 0.855; in assay [2] (setting [8]) it was 0.487; in [2] (setting [9]), 0.828. In addition, the activity, negative = inhibition in assay [3] (at 12.8 µM (top of the series), parasite line A) was 3.43% (inactive); in assay [3] (at 12.8 µM (top of the series), parasite line B) it was 5.54% (inactive). Moreover, the Potency result in the assay with 3D7, with 7G8, with AA1029, with AS120 and in the assay with ATS189 was “inactive” in each case.
Take `NS(=O)(=O)c1cc2c(cc1Cl)NCNS2(=O)=O`: the Z-AUC in [1] is 1.17 (inactive); in [1] (setting [6]), 1.34; in assay [1] (measured here: PEO4 Z-AUC), 1.57. Besides, the z-score in [2] (setting [7]) stood at 0.106; in assay [2] (setting [8]), 0.843; in assay [2] (setting [9]), 0.437. In addition, the activity, negative = inhibition in assay [3] (setting [10]) is 1.79% (inactive); in assay [3] (setting [11]), 14.1% (inactive). Moreover, the Potency result in the assay on 3D7, with 7G8, with AA1029, in the assay with AS120 and in the assay on ATS189 was “inactive” throughout.
As to `CCc1cccc2c3c([nH]c12)C(CC)(CC(=O)O)OCC3` (stereo not drawn), the Z-AUC in [1] is 0.208 (inactive); in assay [1] (setting [6]), 0.962; in [1] (measured here: PEO4 Z-AUC) it was 0.882. For the same compound, the z-score in assay [2] (setting [7]) turned out to be 0.838; in [2] (setting [8]), 0.432; in assay [2] (setting [9]), 0.577.
For the compound `O=c1c(O)c(-c2ccc(O)c(O)c2)oc2cc(O)cc(O)c12`, the compound was called inactive in assay [4] and in [5]. Also, the figures for the Z-AUC in assay [1], in assay [1] (setting [6]) and in assay [1] (measured here: PEO4 Z-AUC) were 0.194 (inactive), 0.475 and 0.343, respectively. Further, the Potency in the assay on 3D7 was 12.6 µM (active); with AS120, 11.2 µM (active).
As for `CN(C)C(=O)C(CCN1CCC(O)(c2ccc(Cl)cc2)CC1)(c1ccccc1)c1ccccc1`, the Z-AUC in assay [1] was -1.16 (inactive); in assay [1] (setting [6]), -0.647; in assay [1] (measured here: PEO4 Z-AUC) it was -0.794.
As to `NC(=O)OCC(COC(N)=O)c1ccccc1`, the results for the Z-AUC in assay [1], in [1] (setting [6]) and in [1] (measured here: PEO4 Z-AUC) were 0.532 (inactive), 1.02 and 1.07, respectively. For the same compound, the values for the z-score in assay [2] (setting [7]), in assay [2] (setting [8]) and in assay [2] (setting [9]) were 0.961, 0.566 and -0.0858, respectively. The activity, negative = inhibition in [3] (setting [10]) was 12.4% (inactive); in assay [3] (setting [11]), 14.7% (inactive). Further, the Potency entry with 3D7, with 7G8, with AA1029, with AS120 and with ATS189 was “inactive” each time.
In the case of `CCOC(=O)Nc1ccc(NCc2ccc(F)cc2)nc1N`, the Z-AUC is -0.444 (inactive) in assay [1], -0.223 in assay [1] (setting [6]) and -0.051 in [1] (measured here: PEO4 Z-AUC). Besides, the z-score in assay [2] (setting [7]) was found to be 0.955; in [2] (setting [8]) it was 0.938; in assay [2] (setting [9]), 0.317. Moreover, the Potency in [3] (parasite line A) is 7.94 µM (active); in [3] (parasite line B), 12.6 µM (active); in the assay on 3D7, 7.94 µM (active); in the assay with 7G8 it was 10 µM (active); in the assay on AA1029, 11.2 µM (active); with AS120, 12.6 µM (active). Moreover, the Potency in the assay on ATS189 was 10 µM (active).
Consider `NC(CO)C(=O)NNCc1ccc(O)c(O)c1O` (stereo not drawn), for which the values for the Z-AUC in assay [1], in assay [1] (setting [6]) and in assay [1] (measured here: PEO4 Z-AUC) were -0.229 (inactive), -0.392 and -0.375, respectively. The values for the z-score in assay [2] (setting [7]), in assay [2] (setting [8]) and in assay [2] (setting [9]) were 0.539, -0.122 and 0.506, respectively.
As to `C[C@H]1c2cccc(O)c2C(O)=C2C(=O)[C@]3(O)C(O)=C(C(N)=O)C(=O)[C@@H](N(C)C)[C@@H]3[C@@H](O)[C@@H]21`, the Z-AUC was 0.309 (inactive) and -0.104 (inactive) in assay [1]; 0.47 and 0.545 in assay [1] (setting [6]); 0.542 and 0.724 in assay [1] (measured here: PEO4 Z-AUC).
Regarding `O=C(C1CCCCC1)N1CC(=O)N2CCc3ccccc3C2C1` (stereo not drawn), the Z-AUC is 1.17 (inactive) in [1], 0.752 in [1] (setting [6]) and 1.07 in [1] (measured here: PEO4 Z-AUC). Besides, the figures for the z-score in [2] (setting [7]), in assay [2] (setting [8]) and in [2] (setting [9]) were -4.91, 0.786 and -3.49, respectively.
